One assay concerns the target POU1 (OCT1 POU domain) (human, UniProt P14859 260-458). As to the kind of experiment: EMSA-SELEX-seq; no BOB1; 20 mM Tris-HCl pH 7.6, 140 mM NaCl, 10% glycerol, 0.5 mM EDTA, 0.05% Triton X-100, 0.1 mg/mL BSA, 0.1 mg/mL poly(dI-dC), 5 mM DTT, room temperature, 20 min; high values mean tight binding. Particulars: protein: recombinant; dsDNA, one strand shown. In short, it runs like this:
(§1)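 After expression in E. coli BL21, tagged POU-domain proteins were purified under denaturing conditions and then renatured. Each binding reaction held 30 ng protein and 300 ng of a PCR-amplified double-stranded random 35-nt library in 20 μL Tris–HCl pH 7.6 binding buffer, with or without 28 ng coactivator protein, for 20 min at RT. Bands holding complexes were cut from native 6% PAGE, eluted and PCR-amplified across four rounds, and the output was Illumina-sequenced. The value given for binding preference is the share, in percent, of sequenced 8-mers fitting a motif pattern.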
(A gel shift assay detects complexes by their altered migration in electrophoresis.)

The target of a further assay is T1, POU2 (OCT2 POU domain) (human, UniProt P09086 175-386).
T1 sequence: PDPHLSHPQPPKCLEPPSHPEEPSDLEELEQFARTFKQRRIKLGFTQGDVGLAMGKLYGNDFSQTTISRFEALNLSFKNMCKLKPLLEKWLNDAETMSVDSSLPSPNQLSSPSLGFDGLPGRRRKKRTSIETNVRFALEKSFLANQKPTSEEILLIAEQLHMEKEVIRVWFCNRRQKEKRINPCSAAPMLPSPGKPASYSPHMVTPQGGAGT
The description is as above. The settings on record: protein: recombinant; dsDNA, one strand shown. In short, it runs like this: as §1

In assay [1] the target is POU1 (OCT1 POU domain);BOB1 (OBF1, OCA-B) (human;human, UniProt P14859;Q16633 260-458;1-256, |). The assay is described as follows: EMSA-SELEX-seq; with BOB1 (ternary complex band); 20 mM Tris-HCl pH 7.6, 140 mM NaCl, 10% glycerol, 0.5 mM EDTA, 0.05% Triton X-100, 0.1 mg/mL BSA, 0.1 mg/mL poly(dI-dC), 5 mM DTT, room temperature, 20 min; high values mean tight binding. The settings on record: protein: recombinant;recombinant; copies: 1;1; dsDNA, one strand shown. The procedure, abridged:
as §1

The target in assay [2] is T2, POU2 (OCT2 POU domain);BOB1 (OBF1, OCA-B) (human;human, UniProt P09086;Q16633 175-386;1-256, |).
T2 sequence 1: T1 sequence
T2 sequence 2: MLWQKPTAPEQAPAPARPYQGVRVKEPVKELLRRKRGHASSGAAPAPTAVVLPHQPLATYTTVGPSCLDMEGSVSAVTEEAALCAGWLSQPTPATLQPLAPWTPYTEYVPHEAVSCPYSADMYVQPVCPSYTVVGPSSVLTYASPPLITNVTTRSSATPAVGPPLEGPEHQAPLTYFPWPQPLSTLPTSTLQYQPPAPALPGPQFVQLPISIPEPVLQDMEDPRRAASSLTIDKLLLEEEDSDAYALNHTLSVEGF
The assay is described as above. The settings on record: protein: recombinant;recombinant; copies: 1;1; dsDNA, one strand shown. The procedure, abridged:
as §1

POU1 (OCT1 POU domain), sequence (P14859 260-458): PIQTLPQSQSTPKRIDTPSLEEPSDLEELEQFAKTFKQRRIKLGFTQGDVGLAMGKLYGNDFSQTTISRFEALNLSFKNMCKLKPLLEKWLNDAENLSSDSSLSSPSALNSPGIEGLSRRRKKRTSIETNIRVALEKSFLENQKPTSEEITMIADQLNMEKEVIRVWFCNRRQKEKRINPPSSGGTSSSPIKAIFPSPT

As for AATCGAAA, the binding signal was 0.0622 % of ANNNNAAN 8-mers with POU1 (OCT1 POU domain), 0.0512 % of ANNNNAAN 8-mers with POU2 (OCT2 POU domain), 0.0613 % of ANNNNAAN 8-mers in assay [1] and 0.0438 % of ANNNNAAN 8-mers in assay [2].

Turning to AGTACAAC, the binding signal with POU1 (OCT1 POU domain) is 0.0164 % of ANNNNAAN 8-mers; with POU2 (OCT2 POU domain) it was 0.0173 % of ANNNNAAN 8-mers; in assay [1], 0.0152 % of ANNNNAAN 8-mers; in assay [2], 0.0413 % of ANNNNAAN 8-mers.

Turning to ACCTCAAA, the binding signal is 0.0149 % of ANNNNAAN 8-mers in the assay with POU1 (OCT1 POU domain), 0.0155 % of ANNNNAAN 8-mers with POU2 (OCT2 POU domain), 0.0191 % of ANNNNAAN 8-mers in assay [1] and 0.0256 % of ANNNNAAN 8-mers in assay [2].

As for ACGAGAAC, the binding signal in the assay with POU1 (OCT1 POU domain) is 0.0179 % of ANNNNAAN 8-mers; with POU2 (OCT2 POU domain) it was 0.0178 % of ANNNNAAN 8-mers; in assay [1] it was 0.0156 % of ANNNNAAN 8-mers; in assay [2], 0.0165 % of ANNNNAAN 8-mers.

For the sequence ACCCTAAT, the binding signal in the assay with POU1 (OCT1 POU domain) was 0.037 % of ANNNNAAN 8-mers; with POU2 (OCT2 POU domain), 0.0518 % of ANNNNAAN 8-mers; in assay [1], 0.0273 % of ANNNNAAN 8-mers; in assay [2], 0.0223 % of ANNNNAAN 8-mers.

For AAGGCAAA, the binding signal with POU1 (OCT1 POU domain) is 0.222 % of ANNNNAAN 8-mers; with POU2 (OCT2 POU domain), 0.117 % of ANNNNAAN 8-mers; in assay [1], 0.443 % of ANNNNAAN 8-mers; in assay [2], 0.278 % of ANNNNAAN 8-mers.

Regarding AGGAAAAA, the binding signal was 0.134 % of ANNNNAAN 8-mers in the assay with POU1 (OCT1 POU domain), 0.0909 % of ANNNNAAN 8-mers with POU2 (OCT2 POU domain), 0.18 % of ANNNNAAN 8-mers in assay [1] and 0.102 % of ANNNNAAN 8-mers in assay [2].

For AGAGGAAC, the binding signal with POU1 (OCT1 POU domain) is 0.0229 % of ANNNNAAN 8-mers; in the assay with POU2 (OCT2 POU domain), 0.0339 % of ANNNNAAN 8-mers; in assay [1], 0.0234 % of ANNNNAAN 8-mers; in assay [2], 0.0264 % of ANNNNAAN 8-mers.

Regarding ACCATAAG, the binding signal in the assay with POU1 (OCT1 POU domain) was 0.0324 % of ANNNNAAN 8-mers; with POU2 (OCT2 POU domain), 0.0414 % of ANNNNAAN 8-mers; in assay [1], 0.0238 % of ANNNNAAN 8-mers; in assay [2], 0.0248 % of ANNNNAAN 8-mers.

For the sequence AAAGAAAC, the binding signal in the assay with POU1 (OCT1 POU domain) is 0.0355 % of ANNNNAAN 8-mers; with POU2 (OCT2 POU domain), 0.0339 % of ANNNNAAN 8-mers; in assay [1], 0.0433 % of ANNNNAAN 8-mers; in assay [2], 0.0371 % of ANNNNAAN 8-mers.

AGCTAAAC: the binding signal with POU1 (OCT1 POU domain) was 0.0187 % of ANNNNAAN 8-mers; with POU2 (OCT2 POU domain) it was 0.0236 % of ANNNNAAN 8-mers; in assay [1], 0.0265 % of ANNNNAAN 8-mers; in assay [2], 0.0256 % of ANNNNAAN 8-mers.

In the case of AGTTCAAG, the binding signal with POU1 (OCT1 POU domain) is 0.0297 % of ANNNNAAN 8-mers; in the assay with POU2 (OCT2 POU domain), 0.0276 % of ANNNNAAN 8-mers; in assay [1], 0.0359 % of ANNNNAAN 8-mers; in assay [2], 0.0314 % of ANNNNAAN 8-mers.

Consider AGTCTAAG, for which the binding signal was 0.0236 % of ANNNNAAN 8-mers with POU1 (OCT1 POU domain), 0.0322 % of ANNNNAAN 8-mers in the assay with POU2 (OCT2 POU domain), 0.0343 % of ANNNNAAN 8-mers in assay [1] and 0.0297 % of ANNNNAAN 8-mers in assay [2].

Take AAACCAAG: the binding signal was 0.0233 % of ANNNNAAN 8-mers with POU1 (OCT1 POU domain), 0.0161 % of ANNNNAAN 8-mers in the assay with POU2 (OCT2 POU domain), 0.0293 % of ANNNNAAN 8-mers in assay [1] and 0.0198 % of ANNNNAAN 8-mers in assay [2].

With ACACGAAT, the binding signal in the assay with POU1 (OCT1 POU domain) was 0.0347 % of ANNNNAAN 8-mers; with POU2 (OCT2 POU domain), 0.0575 % of ANNNNAAN 8-mers; in assay [1], 0.0379 % of ANNNNAAN 8-mers; in assay [2], 0.0438 % of ANNNNAAN 8-mers.

AGGAAAAT: the binding signal with POU1 (OCT1 POU domain) is 0.287 % of ANNNNAAN 8-mers; in the assay with POU2 (OCT2 POU domain), 0.2 % of ANNNNAAN 8-mers; in assay [1], 0.507 % of ANNNNAAN 8-mers; in assay [2] it was 0.347 % of ANNNNAAN 8-mers.

ACAGTAAA: the binding signal with POU1 (OCT1 POU domain) is 0.0481 % of ANNNNAAN 8-mers; in the assay with POU2 (OCT2 POU domain), 0.0414 % of ANNNNAAN 8-mers; in assay [1], 0.0531 % of ANNNNAAN 8-mers; in assay [2] it was 0.0338 % of ANNNNAAN 8-mers.

Consider AGCCCAAG, for which the binding signal was 0.0111 % of ANNNNAAN 8-mers in the assay with POU1 (OCT1 POU domain), 0.0129 % of ANNNNAAN 8-mers in assay [1] and 0.0124 % of ANNNNAAN 8-mers in assay [2].

Turning to AAAGGAAG, the binding signal with POU1 (OCT1 POU domain) was 0.0561 % of ANNNNAAN 8-mers; with POU2 (OCT2 POU domain), 0.061 % of ANNNNAAN 8-mers; in assay [1], 0.0675 % of ANNNNAAN 8-mers; in assay [2], 0.0702 % of ANNNNAAN 8-mers.

Turning to ACGCAAAG, the binding signal in the assay with POU1 (OCT1 POU domain) was 0.098 % of ANNNNAAN 8-mers; in the assay with POU2 (OCT2 POU domain), 0.061 % of ANNNNAAN 8-mers; in assay [1] it was 0.163 % of ANNNNAAN 8-mers; in assay [2], 0.0809 % of ANNNNAAN 8-mers.

On to AGTTAAAC, for which the binding signal is 0.0461 % of ANNNNAAN 8-mers with POU1 (OCT1 POU domain), 0.0593 % of ANNNNAAN 8-mers with POU2 (OCT2 POU domain), 0.0499 % of ANNNNAAN 8-mers in assay [1] and 0.0553 % of ANNNNAAN 8-mers in assay [2].

Turning to ATCGGAAC, the binding signal with POU1 (OCT1 POU domain) is 0.0175 % of ANNNNAAN 8-mers; with POU2 (OCT2 POU domain), 0.0242 % of ANNNNAAN 8-mers; in assay [1], 0.023 % of ANNNNAAN 8-mers; in assay [2], 0.0231 % of ANNNNAAN 8-mers.

Consider AGAAGAAC, for which the binding signal with POU1 (OCT1 POU domain) was 0.0191 % of ANNNNAAN 8-mers; with POU2 (OCT2 POU domain) it was 0.0288 % of ANNNNAAN 8-mers; in assay [1], 0.0176 % of ANNNNAAN 8-mers; in assay [2], 0.0256 % of ANNNNAAN 8-mers.

Regarding ACCTGAAC, the binding signal was 0.021 % of ANNNNAAN 8-mers in the assay with POU1 (OCT1 POU domain), 0.0113 % of ANNNNAAN 8-mers in assay [1] and 0.0215 % of ANNNNAAN 8-mers in assay [2].

For ACGCAAAA, the binding signal with POU1 (OCT1 POU domain) is 0.151 % of ANNNNAAN 8-mers; with POU2 (OCT2 POU domain), 0.0944 % of ANNNNAAN 8-mers; in assay [1], 0.277 % of ANNNNAAN 8-mers; in assay [2], 0.157 % of ANNNNAAN 8-mers.

For AATCTAAG, the binding signal with POU1 (OCT1 POU domain) is 0.0553 % of ANNNNAAN 8-mers; with POU2 (OCT2 POU domain), 0.0587 % of ANNNNAAN 8-mers; in assay [1] it was 0.062 % of ANNNNAAN 8-mers; in assay [2], 0.0545 % of ANNNNAAN 8-mers.

For the sequence ACGACAAG, the binding signal with POU1 (OCT1 POU domain) is 0.0175 % of ANNNNAAN 8-mers; in the assay with POU2 (OCT2 POU domain), 0.023 % of ANNNNAAN 8-mers; in assay [1], 0.0215 % of ANNNNAAN 8-mers; in assay [2] it was 0.0231 % of ANNNNAAN 8-mers.

For the sequence AGCGCAAA, the binding signal with POU1 (OCT1 POU domain) is 0.0263 % of ANNNNAAN 8-mers; with POU2 (OCT2 POU domain), 0.0305 % of ANNNNAAN 8-mers; in assay [1], 0.0324 % of ANNNNAAN 8-mers; in assay [2] it was 0.0215 % of ANNNNAAN 8-mers.

Take AAATAAAA: the binding signal with POU1 (OCT1 POU domain) is 0.177 % of ANNNNAAN 8-mers; with POU2 (OCT2 POU domain) it was 0.177 % of ANNNNAAN 8-mers; in assay [1], 0.199 % of ANNNNAAN 8-mers; in assay [2], 0.171 % of ANNNNAAN 8-mers.

As for ATGCGAAT, the binding signal in the assay with POU1 (OCT1 POU domain) is 0.124 % of ANNNNAAN 8-mers; in the assay with POU2 (OCT2 POU domain) it was 0.165 % of ANNNNAAN 8-mers; in assay [1] it was 0.0901 % of ANNNNAAN 8-mers; in assay [2] it was 0.128 % of ANNNNAAN 8-mers.
